Experimental data: the supplement of paper PMC4466140

B1: unnamed (peptide)
chain: RRRRRPHRIERPLSN
B2: unnamed (peptide)
chain: YHSRRHPLALGFKYV

target: AgAbp1; assay: SPOT peptide array binding signal intensity (averaged, normalized) (arbitrary units (background-subtracted, floor 0; scale differs between SH3 domains)); higher = stronger binding of the SH3 domain to the peptide
Description: (§1)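 GST-tagged SH3 domains from S. cerevisiae (Sc), A. gossypii (Ag), C. albicans (Ca) and S. pombe (Sp) were incubated at 10 ug/ml overnight at 4 C on cellulose SPOT membranes carrying 292 synthetic 15-mer peptides mined from the S. cerevisiae proteome (cysteines replaced by serines). Binding was detected with anti-GST antibody, HRP secondary and chemiluminescence, quantified with Genespotter, and reported as normalized spot intensities averaged over biological replicates.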

Row | Binder | SPOT peptide array binding signal intensity
1 | B1 | 25

target: AgBbc1; assay: as above
Description: as §1

Row | Binder | SPOT peptide array binding signal intensity
2 | B1 | 170

target: AgBem1-D1; assay: as above
Description: as §1

Row | Binder | SPOT peptide array binding signal intensity
3 | B1 | 136

target: AgBzz1-D1; assay: as above
Description: as §1

Row | Binder | SPOT peptide array binding signal intensity
4 | B1 | 33

target: AgBzz1-D2; assay: as above
Description: as §1

Row | Binder | SPOT peptide array binding signal intensity
5 | B1 | 43

target: AgCyk3; assay: as above
Description: as §1

Row | Binder | SPOT peptide array binding signal intensity
6 | B1 | 33

target: AgFus1; assay: as above
Description: as §1

Row | Binder | SPOT peptide array binding signal intensity
7 | B1 | 322

target: AgHof1; assay: as above
Description: as §1

Row | Binder | SPOT peptide array binding signal intensity
8 | B1 | 28.5

target: AgHse1; assay: as above
Description: as §1

Row | Binder | SPOT peptide array binding signal intensity
9 | B1 | 833

target: AgLsb1; assay: as above
Description: as §1

Row | Binder | SPOT peptide array binding signal intensity
10 | B1 | 4.25

target: AgLsb4; assay: as above
Description: as §1

Row | Binder | SPOT peptide array binding signal intensity
11 | B1 | 160

target: AgMyo5; assay: as above
Description: as §1

Row | Binder | SPOT peptide array binding signal intensity
12 | B1 | 2.25

target: AgNbp2; assay: as above
Description: as §1

Row | Binder | SPOT peptide array binding signal intensity
13 | B1 | 72

target: AgRvs167; assay: as above
Description: as §1

Row | Binder | SPOT peptide array binding signal intensity
14 | B1 | 3.17

target: AgSho1; assay: as above
Description: as §1

Row | Binder | SPOT peptide array binding signal intensity
15 | B1 | 37.5

target: AgSla1-D1-D2; assay: as above
Description: as §1

Row | Binder | SPOT peptide array binding signal intensity
16 | B1 | 354

target: AgSla1-D3; assay: as above
Description: as §1

Row | Binder | SPOT peptide array binding signal intensity
17 | B1 | 1

target: CaAbp1-D1; assay: as above
Description: as §1

Row | Binder | SPOT peptide array binding signal intensity
18 | B1 | 454

target: CaAbp1-D2; assay: as above
Description: as §1

Row | Binder | SPOT peptide array binding signal intensity
19 | B1 | 512

target: CaBbc1; assay: as above
Description: as §1

Row | Binder | SPOT peptide array binding signal intensity
20 | B1 | 300

target: CaBem1-D1; assay: as above
Description: as §1

Row | Binder | SPOT peptide array binding signal intensity
21 | B1 | 53.5

target: CaBzz1-D1; assay: as above
Description: as §1

Row | Binder | SPOT peptide array binding signal intensity
22 | B1 | 96

target: CaBzz1-D2; assay: as above
Description: as §1

Row | Binder | SPOT peptide array binding signal intensity
23 | B1 | 34

target: CaCyk3; assay: as above
Description: as §1

Row | Binder | SPOT peptide array binding signal intensity
24 | B1 | 147

target: CaFus1; assay: as above
Description: as §1

Row | Binder | SPOT peptide array binding signal intensity
25 | B1 | 525

target: CaHof1; assay: as above
Description: as §1

Row | Binder | SPOT peptide array binding signal intensity
26 | B1 | ≤ 0

target: CaHse1; assay: as above
Description: as §1

Row | Binder | SPOT peptide array binding signal intensity
27 | B1 | 30.5

target: CaLsb1; assay: as above
Description: as §1

Row | Binder | SPOT peptide array binding signal intensity
28 | B1 | 1.5

target: CaLsb4; assay: as above
Description: as §1

Row | Binder | SPOT peptide array binding signal intensity
29 | B1 | 108

target: CaMyo5; assay: as above
Description: as §1

Row | Binder | SPOT peptide array binding signal intensity
30 | B1 | 2

target: CaNbp2; assay: as above
Description: as §1

Row | Binder | SPOT peptide array binding signal intensity
31 | B1 | 394

target: CaRvs167; assay: as above
Description: as §1

Row | Binder | SPOT peptide array binding signal intensity
32 | B1 | 12

target: CaRvs167-3; assay: as above
Description: as §1

Row | Binder | SPOT peptide array binding signal intensity
33 | B1 | 104

target: CaSho1; assay: as above
Description: as §1

Row | Binder | SPOT peptide array binding signal intensity
34 | B1 | 674

target: CaSla1-D1-D2; assay: as above
Description: as §1

Row | Binder | SPOT peptide array binding signal intensity
35 | B1 | 27

target: CaSla1-D3; assay: as above
Description: as §1

Row | Binder | SPOT peptide array binding signal intensity
36 | B1 | 3.5

target: ScAbp1; assay: as above
Description: as §1

Row | Binder | SPOT peptide array binding signal intensity
37 | B1 | 16

target: ScBbc1; assay: as above
Description: as §1

Row | Binder | SPOT peptide array binding signal intensity
38 | B1 | 124

target: ScBem1-D1; assay: as above
Description: as §1

Row | Binder | SPOT peptide array binding signal intensity
39 | B1 | 98

target: ScBzz1-D1; assay: as above
Description: as §1

Row | Binder | SPOT peptide array binding signal intensity
40 | B1 | 7.5

target: ScBzz1-D2; assay: as above
Description: as §1

Row | Binder | SPOT peptide array binding signal intensity
41 | B1 | 15

target: ScCyk3; assay: as above
Description: as §1

Row | Binder | SPOT peptide array binding signal intensity
42 | B1 | 272

target: ScFus1; assay: as above
Description: as §1

Row | Binder | SPOT peptide array binding signal intensity
43 | B1 | 396

target: ScHof1; assay: as above
Description: as §1

Row | Binder | SPOT peptide array binding signal intensity
44 | B1 | ≤ 0

target: ScHse1; assay: as above
Description: as §1

Row | Binder | SPOT peptide array binding signal intensity
45 | B1 | 1290

target: ScLsb1; assay: as above
Description: as §1

Row | Binder | SPOT peptide array binding signal intensity
46 | B1 | 11.2

target: ScLsb2; assay: as above
Description: as §1

Row | Binder | SPOT peptide array binding signal intensity
47 | B1 | 6

target: ScLsb3; assay: as above
Description: as §1

Row | Binder | SPOT peptide array binding signal intensity
48 | B1 | 690

target: ScLsb4; assay: as above
Description: as §1

Row | Binder | SPOT peptide array binding signal intensity
49 | B1 | 7.5

target: ScMyo3; assay: as above
Description: as §1

Row | Binder | SPOT peptide array binding signal intensity
50 | B1 | 6.5

target: ScMyo5; assay: as above
Description: as §1

Row | Binder | SPOT peptide array binding signal intensity
51 | B1 | 3.25

target: ScNbp2; assay: as above
Description: as §1

Row | Binder | SPOT peptide array binding signal intensity
52 | B1 | 437

target: ScPex13; assay: as above
Description: as §1

Row | Binder | SPOT peptide array binding signal intensity
53 | B1 | 0.5

target: ScRvs167; assay: as above
Description: as §1

Row | Binder | SPOT peptide array binding signal intensity
54 | B1 | 29

target: ScSho1; assay: as above
Description: as §1

Row | Binder | SPOT peptide array binding signal intensity
55 | B1 | 430

target: ScSla1-D1-D2; assay: as above
Description: as §1

Row | Binder | SPOT peptide array binding signal intensity
56 | B1 | 303

target: ScSla1-D3; assay: as above
Description: as §1

Row | Binder | SPOT peptide array binding signal intensity
57 | B1 | 11

target: SpAbp1-D1; assay: as above
Description: as §1

Row | Binder | SPOT peptide array binding signal intensity
58 | B1 | 143

target: SpBbc1; assay: as above
Description: as §1

Row | Binder | SPOT peptide array binding signal intensity
59 | B1 | 7.25

target: SpBzz1-D1; assay: as above
Description: as §1

Row | Binder | SPOT peptide array binding signal intensity
60 | B1 | 91

target: SpBzz1-D2; assay: as above
Description: as §1

Row | Binder | SPOT peptide array binding signal intensity
61 | B1 | 1.25
62 | B2 | 2

target: SpCyk3; assay: as above
Description: as §1

Row | Binder | SPOT peptide array binding signal intensity
63 | B1 | 7
64 | B2 | 3

target: SpHof1; assay: as above
Description: as §1

Row | Binder | SPOT peptide array binding signal intensity
65 | B1 | 217
66 | B2 | 42.8

target: SpHof1-2; assay: as above
Description: as §1

Row | Binder | SPOT peptide array binding signal intensity
67 | B1 | 13
68 | B2 | 10.8

target: SpHof1-3; assay: as above
Description: as §1

Row | Binder | SPOT peptide array binding signal intensity
69 | B1 | 456
70 | B2 | 386

target: SpHse1; assay: as above
Description: as §1

Row | Binder | SPOT peptide array binding signal intensity
71 | B1 | 421
72 | B2 | 274

target: SpLsb1; assay: as above
Description: as §1

Row | Binder | SPOT peptide array binding signal intensity
73 | B1 | ≤ 0
74 | B2 | 50.5

target: SpLsb4; assay: as above
Description: as §1

Row | Binder | SPOT peptide array binding signal intensity
75 | B1 | 336
76 | B2 | ≤ 0

target: SpMyo1; assay: as above
Description: as §1

Row | Binder | SPOT peptide array binding signal intensity
77 | B1 | 3
78 | B2 | 14.5

target: SpNbp2; assay: as above
Description: as §1

Row | Binder | SPOT peptide array binding signal intensity
79 | B1 | 418
80 | B2 | 53

target: SpPex13; assay: as above
Description: as §1

Row | Binder | SPOT peptide array binding signal intensity
81 | B1 | 10
82 | B2 | 52

target: SpRvs167; assay: as above
Description: as §1

Row | Binder | SPOT peptide array binding signal intensity
83 | B1 | 3.83
84 | B2 | 66.2

target: SpSla1-D1-D2; assay: as above
Description: as §1

Row | Binder | SPOT peptide array binding signal intensity
85 | B1 | 5
86 | B2 | 1

target: SpSla1-D3; assay: as above
Description: as §1

Row | Binder | SPOT peptide array binding signal intensity
87 | B1 | 5
88 | B2 | 23.5
